An excerpt weighted towards active compounds, which were near 4.6% of everything screened.
tim23-1 inh: growth inhibitors of tim23-1 mutant yeast, primary screen, luminescence, uHTS; S. cerevisiae tim23-1 growth, BacTiter-Glo luminescence, 24 h; inhibition, % at 20 µM; actives 1.3% (n = 330,000); AID 463212, 2010;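 active means growth inhibition of the mutant yeast at or above 50%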;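 further: temperature-sensitive mutant grown at 25 °C; plate controls were DMSO-treated mutant yeast for no effect and medium wells lacking yeast for full effect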
SKKanGAS inh: S. pyogenes SKKanGAS growth inhibitors in kanamycin, primary screen, streptokinase expression inhibitor project, SKKanGAS strain, BacTiter-Glo luminescence; actives 1.3% (n = 300,000); inhibition, % at 7.5 µM; 6 h; AID 1662, 2009;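 active means mean replicate score, as percent of positive control median, at least 50; inconclusive means mean below 50 but one replicate at or above 50; inactive means mean and every replicate below 50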;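 further: strain carries kanamycin resistance gene driven by streptokinase promoter and grows in 40 µg/ml kanamycin; loss of luminescence reflects streptokinase promoter inhibition or plain growth inhibition; 0% = median of DMSO wells and 100% = positive control at its reference dose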
NALP3 yeast inh: NALP3 inflammasome inhibitors in reconstituted yeast, primary screen, luminescence, uHTS; AID 2825, 2010; inhibition, % at 10 µM; Yeast reconstituted NLRP3/ASC/caspase-1, beta-gal luminescence, 24 h; actives 0.39% (n = 330,000);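 active means inhibition of 50% or more; inactive means inhibition below 50%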;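 further: plate controls were induced DMSO wells for no effect and uninduced yeast grown without galactose for full effect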
TIM10 inh: growth inhibitors of isogenic TIM10 control yeast, primary screen, counter-screen for tim10-1 yeast inhibitor project, luminescence, uHTS | S. cerevisiae TIM10 strain growth, BacTiter-Glo luminescence, 24 h | inhibition, % at 10 µM | actives 1.4% (n = 330,000);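 active means inhibition of 40% or more at the single tested concentration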;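 further: wild-type TIM10 isogenic control strain grown at permissive 25 °C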
tim10-1 inh: growth inhibitors of tim10-1 mutant yeast, primary screen, luminescence, uHTS; S. cerevisiae tim10-1 ts strain growth, BacTiter-Glo, 24 h; inhibition, % at 20 µM; actives 2.2% (n = 330,000); AID 463190, 2010;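 active means inhibition of at least 40%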;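 further: mutant grown at 25 °C; 0% = DMSO wells with yeast and 100% = wells holding no yeast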
tim10 confirm: growth inhibitors of wild-type TIM10 yeast, confirmation, counter-screen for tim10-1 synthetic lethality project, single concentration, luminescence, S. cerevisiae. shares compounds with TIM10 inh. S. cerevisiae tim10 strain growth, BacTiter-Glo luminescence, 24 h. inhibition, % at 10 µM. actives 63% (n = 4,600);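 active means inhibition of yeast growth at or above a set limit in either of two replicates at 10 µM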;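 further: this counterscreen used the strain with wild-type TIM10; 0% = yeast with DMSO and 100% = medium wells lacking yeast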
tim23-1 conf: tim23-1 mutant yeast growth inhibitors, confirmation, luminescence, single concentration; S. cerevisiae tim23-1 growth, BacTiter-Glo luminescence, 24 h; shares compounds with tim23-1 inh; actives 83% (n = 4,400); inhibition, % at 20 µM;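 active means inhibition above about 39% in either of two replicate wells at 20 µM, limit read from the data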;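 further: temperature-sensitive tim23-1 mutant grown at 25 °C; 0% = DMSO wells with yeast and 100% = medium wells without yeast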
The depositor's hits bear a star; u = inconclusive; x = no result shown.

SMILES	tim23-1 inh	SKKanGAS inh	NALP3 yeast inh	TIM10 inh	tim10-1 inh	tim10 confirm	tim23-1 conf
Cc1cc(NC2CCCC2)n2ncc(-c3ccccc3)c2n1	50*	23	15	22	37	x	18
CC#CCN(Cc1ccco1)C(=O)c1ccc(OC2CCN(Cc3ccccn3)CC2)cc1	6	-1	29	1	-4	x	x
CCc1ccccc1-n1ncc(C(=O)Nc2ccccc2OC)c1C	26	2	14	14	16	x	x
O=C(C(Cc1ccccc1)n1cccc1)N1CCCCC1 (centres undefined)	11	-6	16	6	21	x	x
CCOc1ccc2oc(C(=O)Nc3ccc4c(c3)OCO4)c(C)c2c1	95*	16	33	12	-6	x	17
COc1ccc(O)c(-c2cc(-c3ccccc3Cl)[nH]n2)c1	81*	59*	-8	50*	39	57*	72*
CCCNC(=O)Nc1nc2ccccc2s1	21	0	10	-5	2	x	x
Cc1ccnc2nc(C(=O)OCC(=O)Nc3ccc4c(c3)OCCO4)nn12	-6	x	14	9	-6	x	x
CCc1ccc2[nH]c3nc(N/N=C/c4ccc(O)cc4O)nnc3c2c1	4	2	31	-45	15	x	x
Cc1cc(C)n2nc(C(=O)OCC(=O)N(CC(C)C)C3CCS(=O)(=O)C3)nc2n1 (centres undefined)	-7	x	20	-16	-18	x	x
C#CCSc1nncn1C(=O)/C=C/c1ccccc1	52*	-17	0	12	35	x	77*
CSc1ccc(/C=C(\C#N)C(=O)NC2CCCCC2C)cc1 (centres undefined)	59*	-7	1	56*	39	65*	39*
COC(=O)C1=C(C)N=c2s/c(=C/c3ccoc3)c(=O)n2C1c1ccccc1 (centres undefined)	50*	15	13	29	37	x	50*
Cc1ccc(-c2cc(-c3n[nH]c(=S)n3C)c3ccccc3n2)cc1	52*	5	35	50*	36	48*	59*
CCOC(=O)Cn1c(COc2ccccc2OC)[n+](C)c2ccccc21	8	-3	22	10	-6	x	x
CC(Oc1cc(-c2ccccc2)cc2ccccc12)C(=O)N1CCOCC1 (centres undefined)	21	1	-22	19	36	x	x
O=C1/C(=C/c2ccncc2)SC(=S)N1C1CCCCC1	51*	-23	24	50*	36	-8	39*
Cc1ccc(C)c(OCC(=O)Nc2ccccc2C(=O)N2CCOCC2)c1	14	12	30	9	11	x	x
CCOc1ncccc1C(=O)NNC(=O)c1ccc(NS(=O)(=O)c2cccs2)cc1	10	5	0	10	16	x	x
COC(=O)c1c(NS(=O)(=O)Cc2ccccc2)sc2c1CCCC2	58*	3	-11	21	23	x	52*
O=C(O)c1ccccc1C(=O)NNc1ccc(Cl)cc1	8	-3	2	46*	26	30*	x
CCN1C(=O)/C(=C\c2ccncc2)SC1=S	68*	-5	-7	51*	26	39*	15
CCCCCC(=O)C(=O)c1ccc(O)cc1O	13	0	5	-1	6	x	x
Cc1cc(N2C(=O)C(O)=C(C(=O)c3ccc(C)o3)C2c2ccc([N+](=O)[O-])cc2)no1 (centres undefined)	9	-2	19	5	25	x	x
Cc1cccc(/C=c2\s/c(=C\C(=O)C(C)(C)C)[nH]c2=O)c1	50*	77*	11	10	25	x	54*
SMILES	tim23-1 inh	SKKanGAS inh	NALP3 yeast inh	TIM10 inh	tim10-1 inh	tim10 confirm	tim23-1 conf
Cc1ccc(S(=O)(=O)N2CC=C(C(=O)NC3CC3)CC2)cc1	-2	-2	-7	3	6	x	x
COc1ccc(-c2n[nH]c(C)c2-c2cnn(-c3ccccc3)c2)c(O)c1C	51*	48	9	48*	39	45*	59*
CC(C)(C)c1ccc(S(=O)(=O)N2CCC(c3nc4ccc(Cl)cc4[nH]3)CC2)cc1	64*	u	13	50*	26	56*	22
CN(CC(=O)NC(=O)NC(C)(C)C)CC(=O)Nc1ccccc1Cl	16	12	12	5	2	x	x
Brc1cc2c(cc1-c1nc3ccccc3s1)OCO2	8	-1	20	6	8	x	x
COC(=O)N/N=C/c1ccc(-c2ccc(Cl)cc2Cl)o1	56*	-2	49	39	35	x	50*
Cn1c(SCc2ccc(Br)cc2)nnc1-c1cccs1	57*	5	43	57*	37	30*	61*
O=C(/C=C/c1ccoc1)c1ccccc1O	6	-6	-22	11	15	x	x
COn1c(=O)c(-c2cccs2)[n+]([O-])c2ccccc21	52*	-4	22	43*	36	1	64*
CC1CCCN(Cc2c(O)ccc3c(=O)c(-c4nc5ccccc5s4)c(N)oc23)C1 (centres undefined)	56*	34	14	52*	38	51*	58*
Cc1ccc(NS(=O)(=O)c2cc([N+](=O)[O-])ccc2NNC(=S)Nc2cc(C)ccc2C)c(C)c1	19	41	29	24	19	x	x
COCCn1c(SCC(=O)Nc2c(C)n(C)n(-c3ccccc3)c2=O)nnc1-c1ccncc1	-15	x	-27	7	-4	x	x
CCOC(=O)c1ccc(N2N=C(C)/C(=C/C=C/c3ccco3)C2=O)cc1	11	3	3	11	17	x	x
CCOC(=O)C(=CNNc1ccccc1)C(=O)OCC	52*	-2	19	20	40	x	79*
Cc1cccc(C)c1NC(=O)CNC(=O)Cn1nc(C)c(C)c(C#N)c1=O	-18	1	-1	-2	-18	x	x
Cc1ccc(N(Cc2ccccc2)C(=O)c2cc(S(=O)(=O)N3CCOCC3)ccc2C)cc1	25	1	5	18	20	x	x
c1ccc(C2=Nn3c(nnc3-c3cccs3)SC2)cc1	34	-1	17	18	16	x	x
Cc1ccc(C(=O)NCc2ccccn2)cc1S(=O)(=O)N1CCOCC1	-9	x	24	1	-15	x	x
N/C(Cc1ccc(Cl)cc1Cl)=N\OC(=O)c1ccc(Br)o1	80*	1	-1	86*	7	86*	48*
CCNc1nc(NC(C)C)nc(N(C#N)C(C)C(=O)N(CC)CC)n1 (centres undefined)	10	5	11	8	-1	x	x
